A selection: hits, their analogues and other compounds. The true share with any hit is near 4.2%.
GDH-TPI counter-1 – GDH-TPI coupled enzyme inhibition counter-screen; GDH-TPI coupled enzyme counterscreen, NADH absorbance; inhibition, % at 4.8 µM; 360,000 compounds, 1.2% hits; in the data active = inhibition above about 30%
FBA Mtb inh – Mtb fructose-bisphosphate aldolase inhibition | inhibition, % at 1 µM | 360,000 compounds, 2.3% hits | purified M. tuberculosis FBA, fluorescence read-out | P9WQA3
RecA splice inh – blocks M. tuberculosis RecA intein splicing. P9WHJ3. cell-free RecA intein splicing, fluorescence. inhibition, % (concentration not given with the values). 290,000 compounds, 0.75% hits. AID 2221; in the data active = inhibition above about 30%
Target sequence (P9WHJ3 whole entry, looked up, canonical isoform): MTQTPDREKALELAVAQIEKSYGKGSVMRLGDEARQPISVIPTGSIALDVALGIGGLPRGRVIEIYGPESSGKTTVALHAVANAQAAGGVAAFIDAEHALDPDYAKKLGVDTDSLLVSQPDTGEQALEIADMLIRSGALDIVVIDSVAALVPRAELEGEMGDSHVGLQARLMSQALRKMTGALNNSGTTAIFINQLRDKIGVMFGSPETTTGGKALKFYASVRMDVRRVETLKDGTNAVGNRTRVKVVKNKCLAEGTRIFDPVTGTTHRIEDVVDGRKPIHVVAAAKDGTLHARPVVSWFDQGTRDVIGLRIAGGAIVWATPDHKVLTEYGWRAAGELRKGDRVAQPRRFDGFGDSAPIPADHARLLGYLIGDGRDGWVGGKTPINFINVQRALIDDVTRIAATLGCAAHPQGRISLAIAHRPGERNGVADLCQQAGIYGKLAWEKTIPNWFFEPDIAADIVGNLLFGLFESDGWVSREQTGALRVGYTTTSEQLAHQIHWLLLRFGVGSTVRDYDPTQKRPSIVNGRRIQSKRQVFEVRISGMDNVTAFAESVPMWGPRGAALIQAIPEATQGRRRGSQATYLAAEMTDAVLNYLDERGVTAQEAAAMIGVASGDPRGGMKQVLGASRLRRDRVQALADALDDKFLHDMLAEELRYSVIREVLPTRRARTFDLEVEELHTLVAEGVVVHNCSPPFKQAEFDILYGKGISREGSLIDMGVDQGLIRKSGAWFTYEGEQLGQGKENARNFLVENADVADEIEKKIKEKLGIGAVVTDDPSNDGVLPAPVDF
CCHF vOTU inh – blocks the CCHF virus ovarian tumor domain protease; CCHFV vOTU protease, Pep-AMC fluorescence; inhibition, % at 11.5 µM; 370,000 compounds, 0.55% hits; in the data active = inhibition above about 30%
Mtb FBA inh conf – Mtb FBA inhibition, confirmed | 5,600 compounds, 78% hits | purified M. tuberculosis FBA, fluorescence read-out | AID 651616 | shares compounds with FBA Mtb inh | inhibition, % at 1 µM
GDH-TPI counter-2 – inhibits GDH-TPI coupling enzymes, flagging Mtb FBA hits; GDH-TPI coupled enzyme counterscreen, fluorescence; shares compounds with FBA Mtb inh; inhibition, % at 1 µM; 5,600 compounds, 81% hits; in the data active = inhibition above about 10%
GDH-TPI DR – inhibits GDH-TPI coupling enzymes in dose response; GDH-TPI coupled enzyme assay, fluorescence, artifact counterscreen; shares compounds with FBA Mtb inh; 170 compounds, 79% hits; IC50, µM; AID 652145; call rule not given here
Hits are given with their value; 0 = inactive; - = no result shown; + = active, no number. Cut-off read from the data, not from the text of the source, unless noted: active = inhibition above about 27%; inactive = the rest.

SMILES	GDH-TPI counter-1	FBA Mtb inh	RecA splice inh	CCHF vOTU inh	Mtb FBA inh conf	GDH-TPI counter-2	others
C[C@]12c3[nH]c4cc(-c5ccco5)ccc4c3CCN1C(=O)[C@@H](CC(=O)NCCCn1ccnc1)C[C@@H]2C(=O)N1CCOCC1	0	28.5	-	-	0	0
COC(=O)c1cc(-c2c(C)oc3cc(O)ccc3c2=O)c(C)o1	0	76	0	0	29	32
CC(=O)c1ccc(-c2ccc(C(=O)NCC(c3ccco3)N(C)C)o2)cc1 (stereo not given)	47.2	68.0	-	0	0	0
O=C(NCc1ccco1)c1cc(-c2ccccc2)nc2ccccc12	0	0	0	0	-	-
COCCNC(=S)N/N=C/c1ccc(OCc2ccc(C(=O)OC)cc2)cc1	0	0	0	0	-	-
O=C(Nc1ccncc1)C1CCN(S(=O)(=O)c2c(Cl)cccc2Cl)CC1	0	0	0	0	-	-
CCC(=O)c1ccccc1OCCCn1cncn1	0	27.0	-	0	112.2	83.6
COC(=O)c1ccncc1N	0	47.4	0	0	0	0
Cc1nc2ccccn2c1C(=O)NC1CCCC1	0	0	0	0	-	-
CC(C)N(C(=O)[C@H]1C[C@H](CC(=O)NCCCn2ccnc2)C(=O)N2CCc3c([nH]c4cc(-c5ccco5)ccc34)[C@]12C)C(C)C	0	0	-	0	-	-
COc1ccc(CC(=O)O/N=C(\N)Cc2cccc3ccccc23)cc1	0	0	0	0	-	-
CCCCn1nc2cc(C(=O)NCCc3cccs3)ccc2c1OCC	0	61.9	0	0	125.4	103.4
CC1CCN(C(=O)CN2C(=O)C(=O)c3ccccc32)CC1	0	0	0	-	-	-
O=c1[nH]c2ccccc2c(=O)c2ccccc12	0	0	-	0	-	-
Cc1ccccc1-c1nc(NC(C)C)nc2ccsc12	0	64	-	0	+	+
CCCCNC(=O)c1nc(-c2ccc(C(F)(F)F)cc2)oc1-c1ccccc1	-	-	-	0	-	-
CSCCC(NC(=O)COc1ccccc1)C(=O)NC1CCC(C)CC1 (stereo not given)	0	0	0	0	-	-
CC(=O)Nc1c(-c2ccccc2)nc2ncccn12	0	42.0	0	0	40.5	30.1
COc1cc(CN2C[C@@H](CO)O[C@@H](n3cnc4c(N(C)C(C)C)ncnc43)C2)cc(OC)c1OC	0	0	-	0	-	-
COC(=O)C(NC(=O)CCc1c(C)nc2c(c(C)nn2-c2ccccc2)c1C)C(C)C (stereo not given)	0	43.3	0	0	57.5	47.9
COc1ccccc1N1CCN(CC(=O)Nc2ccccc2C(=O)NCCc2ccccc2)CC1	0	0	-	0	-	-
CCOC(=O)C1CCN(C(=O)c2cnn3c(C)cc(C)nc23)CC1	0	35	0	0	76	55
COc1ccccc1C=NNC(=O)CSc1nc2ccccc2n1Cc1ccc(Cl)cc1	-	-	-	0	-	-
N#Cc1c2c(c(NCc3ccco3)n3c1nc1ccccc13)CCC2	0	90.1	0	0	+	+
CC(C)N(C(=O)[C@H]1C[C@H](CC(=O)NCCN2CCOCC2)C(=O)N2CCc3c([nH]c4cc(-c5ccco5)ccc34)[C@]12C)C(C)C	0	35.8	-	0	150.5	123.9
SMILES	GDH-TPI counter-1	FBA Mtb inh	RecA splice inh	CCHF vOTU inh	Mtb FBA inh conf	GDH-TPI counter-2	others
O=C(c1ccc(Cl)nc1)N1CCN(S(=O)(=O)c2ccccc2)CC1	0	0	0	0	-	-
OC(c1ccc(Cl)c(Cl)c1)c1ncc(-c2ccc(Cl)cc2)[nH]1 (stereo not given)	0	0	-	0	-	-
CC(C)=NNc1nc(-c2ccccc2)cs1	0	0	0	0	-	-
COc1cc2[nH]c(=O)c(C(=O)NCCCN3CCOCC3)c(O)c2cc1OC	0	39	0	0	29	18
CC(C)NC(=O)C1(C)CN(S(C)(=O)=O)CC(=O)N1Cc1cccs1 (stereo not given)	-	-	-	0	-	-
CC(=O)Nc1ccc(C(=O)NCC(c2ccco2)N(C)C)cc1 (stereo not given)	0	0	0	0	-	-
COc1cc(/C=N/NC(=O)c2ccoc2C)cc(OC)c1OC	0	0	0	0	-	-
CCCCc1cc(=O)oc2cc(C)cc(OCC(=O)NCc3cccnc3)c12	0	45.9	0	0	0	13.0
CCOc1ccc(-n2nc3ccc(N)cc3n2)cc1	0	74	0	0	0	0	GDH-TPI DR=1.1
CC1CCN(c2ccc3c(c2)S(=O)(=O)c2ccccc2C3=O)CC1	0	0	0	0	-	-
CCCc1cc(=O)oc2cc(OCc3ccc(C(=O)O)o3)ccc12	0	36	0	0	0	0	GDH-TPI DR=4.8
COc1ccc(-c2cc(=O)c3ccc(O)cc3o2)cc1OC	0	54.3	-	0	0	0
CCOC(=O)c1cc2nc(-c3ccco3)cc(C(F)(F)F)n2n1	0	28	0	0	+	+
CNC(=O)c1cccn(Cc2ccc(C(F)(F)F)cc2)c1=O	0	29	0	0	68	43
Cc1ccc(Nc2nnc(SCC(=O)c3ccc(O)cc3O)s2)cc1	0	0	0	0	-	-
Cc1ccc(NS(=O)(=O)c2ccc3c(c2)NC(=O)CCS3)c(Br)c1	0	0	0	0	-	-
N#CC(C(=O)C12CC3CC(CC(C3)C1)C2)c1nc2ccccc2[nH]1 (stereo not given)	0	0	0	0	-	-
c1ccc(NCCC2OCC3(CO2)COC(CCNc2ccccc2)OC3)cc1 (stereo not given)	0	0	-	0	-	-
Cc1cc(OCC(=O)NCCCn2ccnc2)c2c(C)c(C)c(=O)oc2c1	0	75.5	0	0	37.6	29.2
CC(C)N(CCCNC(=O)c1nn(C)c2c1CS(=O)(=O)c1ccccc1-2)Cc1ccccc1	0	0	0	0	-	-
CCn1c2ccccc2c2cc(N)ccc21	0	0	0	0	-	-
CN(C)C(=O)c1c2c(nc3ccccc13)CCCC2	0	0	0	0	-	-
CC(=O)N1CCN(C2=NC(=O)N(c3ccc(Br)cc3)C(=O)C2)CC1	-	-	-	0	-	-
CCN(CC)CCCNC(=O)c1cn(C(C)c2ccccc2)nn1 (stereo not given)	-	-	-	0	-	-
COc1cccc(NC(=O)CSc2nnc(NC(=O)c3ccco3)s2)c1	0	0	0	0	-	-
SMILES	GDH-TPI counter-1	FBA Mtb inh	RecA splice inh	CCHF vOTU inh	Mtb FBA inh conf	GDH-TPI counter-2	others
CCCOc1ccc(CNC(=O)c2ccc3c(c2)N(CC)CCS3)cc1	0	75	0	0	157	99
Cc1cccn2c(=O)c3cc(C(=O)NC4CCCCC4)c(=N)n(Cc4ccc(F)cc4)c3nc12	0	31	0	0	+	+
COc1ccc(-c2cc(C(=O)NCC3CCCO3)c3cc(C(C)C)ccc3n2)cc1 (stereo not given)	0	67	0	0	0	0	GDH-TPI DR=1.6
Cc1oc2cc(O)ccc2c(=O)c1Oc1ccccc1	0	101	0	0	83	59
CC1(C)Oc2cc3oc(=O)ccc3cc2C[C@@H]1O	0	64.8	-	0	104.8	106.9
Cc1ccc(NC(=O)Cn2c(/C=C/c3ccccc3)nc3ccccc32)cc1C	0	29.4	0	0	67.7	53.0
N=c1c(C(=O)NC2CCCCC2)cc2c(=O)n3ccccc3nc2n1Cc1cccnc1	0	106.9	-	0	+	+

Compound activity from PubChem.
